The results in this text go back to the supplement of paper PMC8253809.

Several values for one entry are separate records, joined by “and”; a condition that tells them apart may be missing. Equal entries are not always repeated.

The first test deals with SUDIPGIV (diffuse intrinsic pontine glioma line)
As to the kind of experiment: growth inhibition (% activity, log2 RLU normalised to DMSO / staurosporine); higher = more growth inhibition. The following applies: 33 µM. The method in brief: (§1)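 For each approved drug, the growth-inhibition value is the replicate median of per-plate normalised CellTiter-Glo data. Luminescence was log2-transformed and expressed as % activity between solvent and positive control wells. Drugs were applied in triplicate at a single final concentration of about 33 μM for 7 days at 37 °C, 5% CO2 to pHGG cell lines and H9-derived neural stem cells.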
On to `O=C(O)c1cccnc1Nc1cccc(C(F)(F)F)c1`, for which the growth inhibition was -3.93%.

Regarding `C=C(c1ccc(C(=O)O)cc1)c1cc2c(cc1C)C(C)(C)CCC2(C)C`, the growth inhibition amounted to 6.25%.

As to `CC1(C)S[C@@H]2[C@H](NC(=O)Cc3ccccc3)C(=O)N2[C@H]1C(=O)O`, the growth inhibition worked out at 0.754%.

`Cc1cn(C2C=CC(CO)O2)c(=O)[nH]c1=O` (stereo not drawn): the growth inhibition is -1.27%.

Consider `CC(C)(C)C(=O)C(Oc1ccc(Cl)cc1)n1ccnc1` (stereo not drawn), for which the growth inhibition came out at 7.06%.

Consider `Cc1ccc(S(=O)(=O)NC(=O)NN2CCCCCC2)cc1`, for which the growth inhibition is -2.7%.

Consider `Cc1cc(C2CCCCC2)n(O)c(=O)c1`, for which the growth inhibition is 13.4% and 8.52%.

As for `OCCOCCN1CCN(C(c2ccccc2)c2ccc(Cl)cc2)CC1` (stereo not drawn), the growth inhibition stood at 1.02%.

`Oc1c(Br)cc(Br)c2cccnc12`: the growth inhibition stood at 0.619%.

On to `COC(=O)C1=CO[C@@H](O[C@@H]2O[C@H](CO)[C@@H](O)[C@H](O)[C@H]2O)[C@@H]2C(CO)=CC[C@H]12`, for which the growth inhibition is -1.32%.

With `CCn1cc(C(=O)O)c(=O)c2ccc(C)nc21`, the growth inhibition is -0.499%.

As for `CCOC(=O)c1ccc(N)cc1`, the growth inhibition was -0.0558%.

`CCCN1CCCC[C@H]1C(=O)Nc1c(C)cccc1C`: the growth inhibition was -1.01%.

Turning to `CC(C)[C@H]1CC[C@H](C(=O)N[C@H](Cc2ccccc2)C(=O)O)CC1`, the growth inhibition was -1.21%.

As to `NS(=O)(=O)c1cc2c(cc1Cl)NC(C(Cl)Cl)NS2(=O)=O` (stereo not drawn), the growth inhibition was -3.21%.

Take `COc1cc2c(cc1OC)CC(=O)N(CCCN(C)C[C@H]1Cc3cc(OC)c(OC)cc31)CC2`: the growth inhibition came to 0.5%.

As for `CCCc1nc(C)c2c(=O)nc(-c3cc(S(=O)(=O)N4CCN(CC)CC4)ccc3OCC)[nH]n12`, the growth inhibition is 0.711%.

Regarding `CCC(C)n1ncn(-c2ccc(N3CCN(c4ccc(OCC5COC(Cn6cncn6)(c6ccc(Cl)cc6Cl)O5)cc4)CC3)cc2)c1=O` (stereo not drawn), the growth inhibition is 1.44%.

`Cc1onc(-c2ccccc2)c1-c1ccc(S(N)(=O)=O)cc1`: the growth inhibition was -2.73%.

Consider `C#C[C@]1(O)CC[C@H]2[C@@H]3CCC4=CC(=O)CC[C@@H]4[C@H]3CC[C@@]21C`, for which the growth inhibition is -0.735%.

For the compound `N=C(N)c1ccc(N=NNc2ccc(C(=N)N)cc2)cc1`, the growth inhibition was found to be 15.4%.

Regarding `O[C@@H]1CO[C@H]2[C@@H]1OC[C@@H]2O`, the growth inhibition was -2.68%.

In the case of `CC[C@H]1OC(=O)[C@H](C)[C@@H](O[C@H]2C[C@@](C)(OC)[C@@H](O)[C@H](C)O2)[C@H](C)[C@@H](O[C@@H]2O[C@H](C)C[C@H](N(C)C)[C@H]2O)[C@](C)(O)C[C@@H](C)[C@@H]2N[C@@H](COCCOC)O[C@H]([C@H]2C)[C@]1(C)O`, the growth inhibition is -1.28%.

In the case of `CC(C)NCC(O)COc1cccc2ccccc12` (stereo not drawn), the growth inhibition is -1.1%.

In the case of `N#CC1(c2ccc(NC(=O)c3cccnc3NCc3ccncc3)cc2)CCCC1`, the growth inhibition is 7.08%.

With `Clc1ccc2c(c1)C(N1CCNCC1)=Nc1ccccc1O2`, the growth inhibition was determined as 0.284%.

As for `C=C1CCC(O)CC1=CC=C1CCCC2(C)C1CCC2C(C)CCCC(C)(C)O` (stereo not drawn), the growth inhibition was 3.43%.

Regarding `CC(=O)Oc1cc(C(F)(F)F)ccc1C(=O)O`, the growth inhibition is -2.59%.

In the case of `O=c1ccc2ccccc2o1`, the growth inhibition is -0.0159%.

Turning to `Cc1c(O)c(=O)ccn1C`, the growth inhibition was -2.04%.

Consider `CN(C)CCC=C1c2ccccc2CCc2ccccc21`, for which the growth inhibition is 1.93%.

On to `CC(C)(C(=O)O)c1ccc(C(O)CCCN2CCC(C(O)(c3ccccc3)c3ccccc3)CC2)cc1` (stereo not drawn), for which the growth inhibition came to 0.0574%.

Take `C[C@@H](O)[C@H]1C(=O)N2C(C(=O)OCOC(=O)C(C)(C)C)=C(SC3CN(C4=NCCS4)C3)[C@H](C)[C@H]12`: the growth inhibition is -0.736%.

Consider `Cc1c(Nc2ncccc2C(=O)O)cccc1C(F)(F)F`, for which the growth inhibition is -3.76%.

With `CCCCCCCN(CC)CCCC(O)c1ccc(NS(C)(=O)=O)cc1` (stereo not drawn), the growth inhibition is 0.633%.

Consider `COc1ccccc1N1CCN(CCCNc2cc(=O)n(C)c(=O)n2C)CC1`, for which the growth inhibition is -1.07%.

As to `Cc1ncc([N+](=O)[O-])n1CC(C)O` (stereo not drawn), the growth inhibition was -1.52%.

In the case of `CC[C@H]1OC(=O)[C@H](C)[C@@H](O[C@H]2C[C@@](C)(OC)[C@@H](O)[C@H](C)O2)[C@H](C)[C@@H](O[C@@H]2O[C@H](C)C[C@H](N(C)C)[C@H]2O)[C@](C)(O)C[C@@H](C)/C(=N\OCOCCOC)[C@H](C)[C@@H](O)[C@]1(C)O`, the growth inhibition is 0.447%.

With `N=S(=O)(O)Cc1noc2ccccc12`, the growth inhibition was -1.71%.

The subject of a further test is SUDIPGVI (diffuse intrinsic pontine glioma line)
The test is described as above. The following applies: 33 µM. The method in brief:
as §1
Turning to `O=C(O)c1cccnc1Nc1cccc(C(F)(F)F)c1`, the growth inhibition was 2.23%.

Turning to `C=C(c1ccc(C(=O)O)cc1)c1cc2c(cc1C)C(C)(C)CCC2(C)C`, the growth inhibition was 9.87%.

Regarding `CC1(C)S[C@@H]2[C@H](NC(=O)Cc3ccccc3)C(=O)N2[C@H]1C(=O)O`, the growth inhibition amounted to 0.396%.

For the compound `Cc1cn(C2C=CC(CO)O2)c(=O)[nH]c1=O` (stereo not drawn), the growth inhibition is 1%.

As for `CC(C)(C)C(=O)C(Oc1ccc(Cl)cc1)n1ccnc1` (stereo not drawn), the growth inhibition is 2.6%.

As for `Cc1ccc(S(=O)(=O)NC(=O)NN2CCCCCC2)cc1`, the growth inhibition was -0.0433%.

For the compound `Cc1cc(C2CCCCC2)n(O)c(=O)c1`, the growth inhibition was -4.21% and -2.85%.

Regarding `OCCOCCN1CCN(C(c2ccccc2)c2ccc(Cl)cc2)CC1` (stereo not drawn), the growth inhibition was -1.15%.

Take `Oc1c(Br)cc(Br)c2cccnc12`: the growth inhibition was found to be 2.93%.

In the case of `COC(=O)C1=CO[C@@H](O[C@@H]2O[C@H](CO)[C@@H](O)[C@H](O)[C@H]2O)[C@@H]2C(CO)=CC[C@H]12`, the growth inhibition is -2.76%.

As for `CCn1cc(C(=O)O)c(=O)c2ccc(C)nc21`, the growth inhibition was -1.38%.

Regarding `CCOC(=O)c1ccc(N)cc1`, the growth inhibition is -0.0967%.

On to `CCCN1CCCC[C@H]1C(=O)Nc1c(C)cccc1C`, for which the growth inhibition came to 0.908%.

With `CC(C)[C@H]1CC[C@H](C(=O)N[C@H](Cc2ccccc2)C(=O)O)CC1`, the growth inhibition is -0.179%.

Consider `NS(=O)(=O)c1cc2c(cc1Cl)NC(C(Cl)Cl)NS2(=O)=O` (stereo not drawn), for which the growth inhibition stood at 2.47%.

For `COc1cc2c(cc1OC)CC(=O)N(CCCN(C)C[C@H]1Cc3cc(OC)c(OC)cc31)CC2`, the growth inhibition came to 1.04%.

Take `CCCc1nc(C)c2c(=O)nc(-c3cc(S(=O)(=O)N4CCN(CC)CC4)ccc3OCC)[nH]n12`: the growth inhibition is 0.112%.

Take `CCC(C)n1ncn(-c2ccc(N3CCN(c4ccc(OCC5COC(Cn6cncn6)(c6ccc(Cl)cc6Cl)O5)cc4)CC3)cc2)c1=O` (stereo not drawn): the growth inhibition is 1.98%.

As to `Cc1onc(-c2ccccc2)c1-c1ccc(S(N)(=O)=O)cc1`, the growth inhibition turned out to be 2.54%.

With `C#C[C@]1(O)CC[C@H]2[C@@H]3CCC4=CC(=O)CC[C@@H]4[C@H]3CC[C@@]21C`, the growth inhibition turned out to be 0.661%.

With `N=C(N)c1ccc(N=NNc2ccc(C(=N)N)cc2)cc1`, the growth inhibition came to 0.511%.

Consider `O[C@@H]1CO[C@H]2[C@@H]1OC[C@@H]2O`, for which the growth inhibition is -0.216%.

`CC[C@H]1OC(=O)[C@H](C)[C@@H](O[C@H]2C[C@@](C)(OC)[C@@H](O)[C@H](C)O2)[C@H](C)[C@@H](O[C@@H]2O[C@H](C)C[C@H](N(C)C)[C@H]2O)[C@](C)(O)C[C@@H](C)[C@@H]2N[C@@H](COCCOC)O[C@H]([C@H]2C)[C@]1(C)O`: the growth inhibition was -0.768%.

In the case of `CC(C)NCC(O)COc1cccc2ccccc12` (stereo not drawn), the growth inhibition is 0.673%.

For the compound `N#CC1(c2ccc(NC(=O)c3cccnc3NCc3ccncc3)cc2)CCCC1`, the growth inhibition is -1.37%.

As for `Clc1ccc2c(c1)C(N1CCNCC1)=Nc1ccccc1O2`, the growth inhibition was determined as 2.1%.

Take `C=C1CCC(O)CC1=CC=C1CCCC2(C)C1CCC2C(C)CCCC(C)(C)O` (stereo not drawn): the growth inhibition is -3.1%.

Turning to `CC(=O)Oc1cc(C(F)(F)F)ccc1C(=O)O`, the growth inhibition is -2.15%.

As to `O=c1ccc2ccccc2o1`, the growth inhibition was 1.45%.

Turning to `Cc1c(O)c(=O)ccn1C`, the growth inhibition worked out at 0.573%.

For `CN(C)CCC=C1c2ccccc2CCc2ccccc21`, the growth inhibition was found to be 2.05%.

For the compound `CC(C)(C(=O)O)c1ccc(C(O)CCCN2CCC(C(O)(c3ccccc3)c3ccccc3)CC2)cc1` (stereo not drawn), the growth inhibition was 1.9%.

Regarding `C[C@@H](O)[C@H]1C(=O)N2C(C(=O)OCOC(=O)C(C)(C)C)=C(SC3CN(C4=NCCS4)C3)[C@H](C)[C@H]12`, the growth inhibition stood at 2.12%.

`Cc1c(Nc2ncccc2C(=O)O)cccc1C(F)(F)F`: the growth inhibition was 2.1%.

Regarding `CCCCCCCN(CC)CCCC(O)c1ccc(NS(C)(=O)=O)cc1` (stereo not drawn), the growth inhibition is 1.61%.

As to `COc1ccccc1N1CCN(CCCNc2cc(=O)n(C)c(=O)n2C)CC1`, the growth inhibition was -1.77%.

Turning to `Cc1ncc([N+](=O)[O-])n1CC(C)O` (stereo not drawn), the growth inhibition is -0.382%.

For the compound `CC[C@H]1OC(=O)[C@H](C)[C@@H](O[C@H]2C[C@@](C)(OC)[C@@H](O)[C@H](C)O2)[C@H](C)[C@@H](O[C@@H]2O[C@H](C)C[C@H](N(C)C)[C@H]2O)[C@](C)(O)C[C@@H](C)/C(=N\OCOCCOC)[C@H](C)[C@@H](O)[C@]1(C)O`, the growth inhibition is -0.66%.

`N=S(=O)(O)Cc1noc2ccccc12`: the growth inhibition was -4.93%.
